Screening results deposited in PubChem by Corson Lab, School of Medicine, Indiana University.
FECH inh: blocks human mitochondrial ferrochelatase activity | purified FECH, Ni-mesoporphyrin absorbance 550 nm | calls only at 10 µM (by protocol) | 20,000 tested, 3.3% active | AID 1671448;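 active = enzyme reaction rate more than 3 SD below the solvent-only control wells on the same plate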;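 also: lower slope than DMSO wells means FECH inhibition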
Target sequence (P22830 whole entry, looked up): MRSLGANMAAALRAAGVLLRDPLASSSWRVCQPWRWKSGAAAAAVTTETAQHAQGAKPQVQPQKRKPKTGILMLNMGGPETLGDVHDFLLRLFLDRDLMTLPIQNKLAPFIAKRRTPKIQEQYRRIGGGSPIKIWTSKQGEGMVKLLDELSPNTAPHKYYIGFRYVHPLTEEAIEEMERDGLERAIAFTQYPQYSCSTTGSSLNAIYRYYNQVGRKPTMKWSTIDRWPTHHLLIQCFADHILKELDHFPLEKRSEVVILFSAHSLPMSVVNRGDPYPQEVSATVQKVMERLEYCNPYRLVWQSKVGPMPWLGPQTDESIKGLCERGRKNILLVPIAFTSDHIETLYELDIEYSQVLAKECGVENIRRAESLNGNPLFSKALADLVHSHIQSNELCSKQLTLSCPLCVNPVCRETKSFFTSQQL
Calls only; . = inactive; + = active, no number. Only a selection was taken, and hits are over-represented in it overall.

SMILES	FECH inh
c1cnc2c(-c3nccn3CCc3cnc[nH]3)cccc2c1	.
COc1ccc(OC)c(Nc2nc(SC)nc(-c3ccc(C)cc3)c2C#N)c1	.
CN1CCC2(CC1)CN(C(=O)CCC1=NNC(=O)CC1)CCN2C	.
O=C(CN1c2ccc(F)cc2-c2ccccc2S1(=O)=O)NC(c1ccccc1)c1ccccc1	.
CCCn1cnc2nc(CSc3ccccc3NC(=O)c3ccc(F)cc3)cc(=O)n21	+
CCN(CC)c1ccc(NC(=O)c2nc3ccccc3n(C)c2=O)c(C)c1	.
Cc1ccc(NC(=O)NCCn2c(-c3ccncc3)nc3cccnc32)cc1Cl	+
CC1CN(C)CCCN1C(=O)c1cc(-c2cnn(C(C)C)c2)nc2ccc(F)cc12 (stereo not drawn)	.
COc1ccc(Cl)cc1Nc1c(-c2ccc3c(c2)CCCC3)c(=O)c1=O	.
C=CCNc1ccccc1C(=O)NC(CC)CO (stereo not drawn)	.
CCc1cc(CN(C)C(CC)C(=O)Nc2ccccc2)on1 (stereo not drawn)	.
Cc1cccc(CN2CCCN(CC(=O)Nc3ccc(F)cc3)S2(=O)=O)c1	+
COc1ccccc1CNc1nc2nc(CNc3cccc(C(F)(F)F)c3)cc(=O)n2[nH]1	.
NS(=O)(=O)c1ccc(CN2Cc3ncccc3C2=O)cc1	.
Cc1cc(C)n(CCNC(=O)c2cccc3ccnn23)c(=O)n1	.
COc1ccc(Nc2cc(C)nc(Nc3ccc(NC(=O)CCC4CCCCC4)cc3)n2)cc1	.
CCN1CC(CN(C)c2nc(C)nc3sccc23)CC1=O (stereo not drawn)	.
Cc1ccn2c(=O)cc(COc3cccc(NC(=O)C(C)C)c3)nc2c1	+
Cc1cc(C(=O)N(C)C(C)c2nc(C)sc2C)c2c(C)noc2n1 (stereo not drawn)	.
CC(C)Cn1c(CNS(=O)(=O)c2cccc3nsnc23)nc2cccnc21	.
Cc1cccc(C)c1NCc1cc(=O)n2[nH]c(NCc3ccc(F)cc3)nc2n1	.
COc1ccc(Cc2nncn2C(C)c2ccccc2)cc1 (stereo not drawn)	.
CCc1ccc(NC(=O)Nc2ccc(Sc3cc(CC)nc4nc(C)nn34)cc2)cc1	.
CC(C)n1cnc2nc(CSc3ccccc3NC(=O)c3ccc(Br)cc3)cc(=O)n21	.
COCc1nc2cccnc2n1C1CCN(S(=O)(=O)c2ccc(C(C)(C)C)cc2)CC1	.
SMILES	FECH inh
C=CCOc1cccc(NC(=O)CN2c3ccc(Br)cc3-c3ccccc3S2(=O)=O)c1	.
Cc1ccccc1NS(=O)(=O)c1ccc2c(c1)CCN2C(=O)CCC(=O)N1CCCCCC1	.
CCCc1c(C)nc2ncnn2c1Sc1ccc(NC(=O)c2ccccc2Cl)cc1	+
O=C1CCS(=O)(=O)N1c1ccc(S(=O)(=O)NCCCn2ccnc2)cc1	.
O=C(COc1cccnc1)NC1(CN2CCCC2)CCCCC1	.
Cc1cc(C)cc(C(=O)Nc2ccc(Nc3nc(C)cc(N(C)C)n3)cc2)c1	+
CC1CCCN1Cc1cccc(C(=O)Nc2nn(C)c3ccccc23)c1 (stereo not drawn)	.
COc1cc(OC)c(Nc2c(-c3ccc4c(c3)CCCC4)c(=O)c2=O)cc1Cl	.
Cc1ccc(NC(=O)CN2CCCN(Cc3cccc(F)c3)S2(=O)=O)cc1C	.
Cc1cccc(CN2CCCN(CC(=O)Nc3ccc(C)c(C)c3)S2(=O)=O)c1	+
O=C(Nc1ccccc1CCc1nc2ccccc2[nH]1)C1CCCN(S(=O)(=O)N2CCCC2)C1 (stereo not drawn)	.
CCOCCCNC(=O)CN1c2ccc(CC)cc2-c2ccccc2S1(=O)=O	+
CC[C@@]12C[C@H]3C[C@@](O)(C1)C[C@](C(=O)NCCc1cc(=O)[nH]c(C)n1)(C3)C2	.
COc1cccc(NCc2cc(=O)n3[nH]c(NCc4ccccc4)nc3n2)c1	.
CCCc1cc(=O)n2[nH]c(CNc3ccccc3)nc2n1	+
CC(C)CCNc1nc(Nc2ccccc2)c2cnn(-c3ccccc3)c2n1	.
Cc1ccc(C(C(=O)NCCN2CCCOC2=O)N(C)C)cc1 (stereo not drawn)	+
O=C(NCCCN1CCN(C2CCCCC2)CC1)C1CCCN1c1nnc(N2CCCC2=O)s1 (stereo not drawn)	+
CN1CCNC(=O)C12CCN(C(=O)c1ccccc1-n1cncn1)CC2	.
CCCc1c(C)nc2ncnn2c1Sc1ccc(NC(=O)c2ccccc2OC)cc1	.
CCOc1ccccc1NC(=O)CN1c2ccc(C(C)C)cc2-c2ccccc2S1(=O)=O	+
C=CC[C@@H]1CC=C[C@@H](C)N1Cc1ccc(C(=O)Nc2ccnn2C)cc1	.
Cc1ccc(-c2nc3cccnc3n2CCNS(=O)(=O)c2ccc(C)cc2)cc1	.
Cc1ccc(-n2c(CN3CCN(S(=O)(=O)c4ccc(Cl)s4)CC3)nc3cccnc32)cc1	.
CN1CCC2(CCCN(C(=O)c3cccc(N)c3)C2)C1 (stereo not drawn)	.
SMILES	FECH inh
CC(C)OCC(=O)N1CCCC(C(=O)c2ccc3c4c(cccc24)CC3)C1 (stereo not drawn)	.
Cc1ccc(NCc2cc(=O)n3[nH]c(NCc4ccccc4)nc3n2)cc1C	.
O=c1cc(CNc2cccc(Cl)c2)nc2nc(NCc3ccccc3)[nH]n12	.
CN(C)CCn1ccnc1-c1ccc(-c2nc3ccccc3n2C)o1	.
CCCNS(=O)(=O)c1cc(C(=O)N2CCCC2)cs1	.
CCCC1C=CCN1c1ncnc2sc3c(c12)CCNC3 (stereo not drawn)	+
Cc1ccn2c(=O)cc(COc3cccc(NC(=O)c4cccs4)c3)nc2c1	.
NS(=O)(=O)c1ccc(CCNC(=O)C2CC(=O)N(CCc3c[nH]c4ccc(F)cc34)C2)cc1 (stereo not drawn)	.
CC(C)c1cc(Nc2ccc(Cl)cc2)n2nc(-c3cccnc3)nc2n1	.
COc1ccc(OCc2nc(C(=O)N3CCNCC3c3ccccc3)co2)cc1 (stereo not drawn)	.
CCCn1cnc2nc(CSc3ccccc3NC(=O)c3ccco3)cc(=O)n21	+
O=C(Nc1nc2n(n1)C(c1ccc(Cl)cc1)C=C(c1ccccc1)N2)c1ccc(Cl)cc1 (stereo not drawn)	.
CN(C)CCNC(=O)c1nc[nH]c1C(=O)NCc1ccccn1	.
Cc1nc(C(=O)N2CC[C@@H](c3ccc4ccccc4c3)[C@H](O)C2)c(C)o1	.
Cc1ccc(N2C(=O)N(Cc3cc(=O)n4ccccc4n3)c3ccccc3S2(=O)=O)cc1	.
CN(Cc1ncc[nH]1)C(=O)COc1ccc(F)cc1	.
CCCC(=O)Nc1nc2n(n1)C(c1ccccc1Cl)C=C(c1ccccc1)N2 (stereo not drawn)	.
Cc1ccc(CNC(=O)C2(C)Cn3nc(C(=O)NCCCN4CCCCCC4)cc3C(=O)N2C)cc1 (stereo not drawn)	.
CCNC(=O)N1CCC(NC(=O)[C@H](N)c2ccccc2)CC1	.
NC(=O)C1(N2CCCCC2)CCN(c2ncnc3sc4c(c23)CCNC4)CC1	.
CC(C)C[C@@H](N)C(=O)N(C)Cc1cc(C(C)(C)C)n[nH]1	.
COc1cccc(OC)c1-c1ccc2nc(CO)[nH]c2c1	+
CCN(Cc1ccc(C(=O)Nc2cc(C)cc(C)n2)cc1)[C@H]1COC[C@@H]1O	.
c1ccc2sc(-c3nccn3CCCn3ccnc3)cc2c1	.
O=c1c(Nc2ccc(F)cc2Cl)c(-c2ccc3c(c2)CCCC3)c1=O	+
COc1ccc(OC)c(-n2ccnc2-c2cccc(O)c2)c1	.
CCC1CN(C(=O)c2cccnc2SC)CCC(=O)N1Cc1ccccc1 (stereo not drawn)	.
CCc1ccc2c(c1)-c1ccccc1S(=O)(=O)N2CC(=O)NCCN1CCOCC1	.
CCCc1c(C)nc2ncnn2c1Sc1ccc(NC(=O)c2ccco2)cc1	.
